The campaign covered roughly 2,400 compounds. About 2,100 (88%) were called active.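 The calls were made as follows: active = inhibition above the average of every tested compound plus 3 SD (cut at about 3.8% in these data); inactive = the rest.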 So high a share suggests a set chosen from earlier hits. The list is a sample of the results.
These compounds were tested against Nuclear receptor subfamily 0 group B member 1 (Homo sapiens) (UniProt P51843) (assay: DAX1 (NR0B1) inhibitors relieving SF-1 repression, confirmation, cell-based, luminescence, HEK293T, full-length DAX-1, SF-1 activated StAR promoter (AID 652134;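 also: 0% = DAX-1 cells with DMSO and 100% = no DAX-1 control cells with DMSO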)). Details: HEK293T StAR-promoter luciferase reporter, SF-1/DAX-1 repression; at 6.8 µM; active compounds read high.
Nuclear receptor subfamily 0 group B member 1 (Homo sapiens), sequence (P51843 whole entry, looked up): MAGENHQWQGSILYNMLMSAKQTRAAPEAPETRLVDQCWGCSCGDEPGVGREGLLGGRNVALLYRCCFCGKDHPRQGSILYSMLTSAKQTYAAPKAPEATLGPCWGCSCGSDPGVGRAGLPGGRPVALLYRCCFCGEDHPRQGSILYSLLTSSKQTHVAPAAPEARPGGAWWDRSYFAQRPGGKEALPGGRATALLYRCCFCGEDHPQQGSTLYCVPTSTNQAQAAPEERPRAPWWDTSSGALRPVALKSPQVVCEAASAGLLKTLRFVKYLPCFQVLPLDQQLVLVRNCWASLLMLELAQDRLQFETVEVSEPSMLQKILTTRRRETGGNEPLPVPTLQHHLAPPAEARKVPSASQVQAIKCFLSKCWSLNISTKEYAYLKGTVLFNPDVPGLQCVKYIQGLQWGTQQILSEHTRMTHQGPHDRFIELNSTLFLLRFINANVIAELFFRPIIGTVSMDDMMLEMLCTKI

Compound	inhibition
O=C(Nc1ncccc1O)c1ccc(C(=O)c2ccccc2)cc1	51.3% (active)
CC(C)Cc1cc(C(=O)NCCc2ccccc2)no1	8.87% (active)
CN1OC[C@@H]2CN[C@H](c3ccc(-c4ccccc4)cc3)C[C@@H]21	8.84% (active)
Cc1c(C(=O)Nc2ccccn2)oc2ccc(Br)cc12	12.8% (active)
COc1ccc(-c2cn3ccc(C)cc3n2)cc1	9.6% (active)
CC(=O)Nc1cccc(-c2csc(Nc3cccc(C)n3)n2)c1	10.7% (active)
COc1ccc(/C=C/C(=O)Nc2ccc(C34CC5CC(CC(O)(C5)C3)C4)cc2)cc1OC	4.27% (active)
O=C(CCc1ccccc1)Nc1ncc([N+](=O)[O-])s1	3.12% (inactive)
O=C(NCCc1ccc(F)cc1)c1ccc2nccnc2c1	12.4% (active)
CC(=O)Nc1cccc(C(=O)OCC(=O)c2ccc3c(c2)OCO3)c1	14.1% (active)
Cc1cc(C)c(C)c(S(=O)(=O)N2CCN(C(=O)c3ccc4c(=O)n5c(nc4c3)CCC5)CC2)c1C	0.85% (inactive)
Nc1ccc(C(=O)Nc2ccccc2N)cc1	94.3% (active)
O=c1oc(/C=C/c2ccccc2)nc2ccccc12	11.2% (active)
C(=N\Nc1ccc2ccccc2n1)/c1ccc2c(c1)OCO2	13.2% (active)
Cc1cc(OCc2cc(C(=O)NCc3cc(C(C)C)no3)no2)cc(C)c1Cl	6.04% (active)
Cc1cc(N)n2nc(-c3ccc(C(C)(C)C)cc3)cc2n1	13.7% (active)
COC(=O)c1sc(NC(=O)c2ccc(OC)cc2OC)nc1C	13.9% (active)
O=C(Nc1ncccc1O)c1ccc(S(=O)(=O)N2CCCCCC2)cc1	7.57% (active)
CCCc1cc(C(=O)Nc2ccc(C(=O)OC)cc2)cs1	3.03% (inactive)
Cc1ccc(N/C=C/C(=O)c2ccccc2)cc1C	10.3% (active)
O=C(O)c1cccc(N=NN2CCCCCC2)c1	15% (active)
Cc1nn(-c2ccc([N+](=O)[O-])cc2)c(N)c1-c1ccccc1	15.1% (active)
CCCOc1ccc(C(=O)NCCc2ccccc2)cc1	11.2% (active)
